# The supplement of paper PMC4466140
# B1: unnamed (peptide)
# chain: AIPPPVPNRPGGTTN
# B2: unnamed (peptide)
# chain: NSVPIMPTLPPRPYI
# Tests used:
# Experiment in all cases: SPOT peptide array binding signal intensity (averaged, normalized) (arbitrary units (background-subtracted, floor 0; scale differs between SH3 domains)); higher = stronger binding of the SH3 domain to the peptide
# AgAbp1 = target: AgAbp1
# Method in brief: (§1)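 GST-fused SH3 domains from four yeast species were expressed in E. coli BL21(DE3), purified on glutathione Sepharose and incubated at 10 μg/ml overnight at 4°C in TBS-based blocking buffer on cellulose membranes carrying synthetic 15-mer peptides, with cysteines replaced by serines. Bound protein was detected with anti-GST antibody, an HRP anti-mouse secondary and luminol, then imaged and quantified with Genespotter. Binding signal is the normalized, background-subtracted spot intensity averaged over replicates, in arbitrary units that differ between domains.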
# AgBbc1 = target: AgBbc1
# Method in brief: as §1
# AgBem1-D1 = target: AgBem1-D1
# Method in brief: as §1
# AgBzz1-D1 = target: AgBzz1-D1
# Method in brief: as §1
# AgBzz1-D2 = target: AgBzz1-D2
# Method in brief: as §1
# AgCyk3 = target: AgCyk3
# Method in brief: as §1
# AgFus1 = target: AgFus1
# Method in brief: as §1
# AgHof1 = target: AgHof1
# Method in brief: as §1
# AgHse1 = target: AgHse1
# Method in brief: as §1
# AgLsb1 = target: AgLsb1
# Method in brief: as §1
# AgLsb4 = target: AgLsb4
# Method in brief: as §1
# AgMyo5 = target: AgMyo5
# Method in brief: as §1
# AgNbp2 = target: AgNbp2
# Method in brief: as §1
# AgRvs167 = target: AgRvs167
# Method in brief: as §1
# AgSho1 = target: AgSho1
# Method in brief: as §1
# AgSla1-D1-D2 = target: AgSla1-D1-D2
# Method in brief: as §1
# AgSla1-D3 = target: AgSla1-D3
# Method in brief: as §1
# CaAbp1-D1 = target: CaAbp1-D1
# Method in brief: as §1
# CaAbp1-D2 = target: CaAbp1-D2
# Method in brief: as §1
# CaBbc1 = target: CaBbc1
# Method in brief: as §1
# CaBem1-D1 = target: CaBem1-D1
# Method in brief: as §1
# CaBzz1-D1 = target: CaBzz1-D1
# Method in brief: as §1
# CaBzz1-D2 = target: CaBzz1-D2
# Method in brief: as §1
# CaCyk3 = target: CaCyk3
# Method in brief: as §1
# CaFus1 = target: CaFus1
# Method in brief: as §1
# CaHof1 = target: CaHof1
# Method in brief: as §1
# CaHse1 = target: CaHse1
# Method in brief: as §1
# CaLsb1 = target: CaLsb1
# Method in brief: as §1
# CaLsb4 = target: CaLsb4
# Method in brief: as §1
# CaMyo5 = target: CaMyo5
# Method in brief: as §1
# CaNbp2 = target: CaNbp2
# Method in brief: as §1
# CaRvs167 = target: CaRvs167
# Method in brief: as §1
# CaRvs167-3 = target: CaRvs167-3
# Method in brief: as §1
# CaSho1 = target: CaSho1
# Method in brief: as §1
# CaSla1-D1-D2 = target: CaSla1-D1-D2
# Method in brief: as §1
# CaSla1-D3 = target: CaSla1-D3
# Method in brief: as §1
# ScAbp1 = target: ScAbp1
# Method in brief: as §1
# ScBbc1 = target: ScBbc1
# Method in brief: as §1
# ScBem1-D1 = target: ScBem1-D1
# Method in brief: as §1
# ScBzz1-D1 = target: ScBzz1-D1
# Method in brief: as §1
# ScBzz1-D2 = target: ScBzz1-D2
# Method in brief: as §1
# ScCyk3 = target: ScCyk3
# Method in brief: as §1
# ScFus1 = target: ScFus1
# Method in brief: as §1
# ScHof1 = target: ScHof1
# Method in brief: as §1
# ScHse1 = target: ScHse1
# Method in brief: as §1
# ScLsb1 = target: ScLsb1
# Method in brief: as §1
# ScLsb2 = target: ScLsb2
# Method in brief: as §1
# ScLsb3 = target: ScLsb3
# Method in brief: as §1
# ScLsb4 = target: ScLsb4
# Method in brief: as §1
# ScMyo3 = target: ScMyo3
# Method in brief: as §1
# ScMyo5 = target: ScMyo5
# Method in brief: as §1
# ScNbp2 = target: ScNbp2
# Method in brief: as §1
# ScPex13 = target: ScPex13
# Method in brief: as §1
# ScRvs167 = target: ScRvs167
# Method in brief: as §1
# ScSho1 = target: ScSho1
# Method in brief: as §1
# ScSla1-D1-D2 = target: ScSla1-D1-D2
# Method in brief: as §1
# ScSla1-D3 = target: ScSla1-D3
# Method in brief: as §1
# SpAbp1-D1 = target: SpAbp1-D1
# Method in brief: as §1
# SpBbc1 = target: SpBbc1
# Method in brief: as §1
# SpBzz1-D1 = target: SpBzz1-D1
# Method in brief: as §1
# SpBzz1-D2 = target: SpBzz1-D2
# Method in brief: as §1
# SpCyk3 = target: SpCyk3
# Method in brief: as §1
# SpHof1 = target: SpHof1
# Method in brief: as §1
# SpHof1-2 = target: SpHof1-2
# Method in brief: as §1
# SpHof1-3 = target: SpHof1-3
# Method in brief: as §1
# SpHse1 = target: SpHse1
# Method in brief: as §1
# SpLsb1 = target: SpLsb1
# Method in brief: as §1
# SpLsb4 = target: SpLsb4
# Method in brief: as §1
# SpMyo1 = target: SpMyo1
# Method in brief: as §1
# SpNbp2 = target: SpNbp2
# Method in brief: as §1
# SpPex13 = target: SpPex13
# Method in brief: as §1
# SpRvs167 = target: SpRvs167
# Method in brief: as §1
# SpSla1-D1-D2 = target: SpSla1-D1-D2
# Method in brief: as §1
# SpSla1-D3 = target: SpSla1-D3
# Method in brief: as §1
binder,measurement,setting,value
B1,SPOT peptide array binding signal intensity,AgAbp1,≤ 0
same,SPOT peptide array binding signal intensity,AgBbc1,1380
same,SPOT peptide array binding signal intensity,AgBem1-D1,≤ 0
same,SPOT peptide array binding signal intensity,AgBzz1-D1,61
same,SPOT peptide array binding signal intensity,AgBzz1-D2,≤ 0
same,SPOT peptide array binding signal intensity,AgCyk3,≤ 0
same,SPOT peptide array binding signal intensity,AgFus1,≤ 0
same,SPOT peptide array binding signal intensity,AgHof1,≤ 0
same,SPOT peptide array binding signal intensity,AgHse1,13
same,SPOT peptide array binding signal intensity,AgLsb1,373
same,SPOT peptide array binding signal intensity,AgLsb4,1024
same,SPOT peptide array binding signal intensity,AgMyo5,3.5
same,SPOT peptide array binding signal intensity,AgNbp2,≤ 0
same,SPOT peptide array binding signal intensity,AgRvs167,269
same,SPOT peptide array binding signal intensity,AgSho1,≤ 0
same,SPOT peptide array binding signal intensity,AgSla1-D1-D2,≤ 0
same,SPOT peptide array binding signal intensity,AgSla1-D3,≤ 0
same,SPOT peptide array binding signal intensity,CaAbp1-D1,≤ 0
same,SPOT peptide array binding signal intensity,CaAbp1-D2,≤ 0
same,SPOT peptide array binding signal intensity,CaBbc1,2040
same,SPOT peptide array binding signal intensity,CaBem1-D1,0.5
same,SPOT peptide array binding signal intensity,CaBzz1-D1,570
same,SPOT peptide array binding signal intensity,CaBzz1-D2,79
same,SPOT peptide array binding signal intensity,CaCyk3,192
same,SPOT peptide array binding signal intensity,CaFus1,≤ 0
same,SPOT peptide array binding signal intensity,CaHof1,0.5
same,SPOT peptide array binding signal intensity,CaHse1,1.75
same,SPOT peptide array binding signal intensity,CaLsb1,1
same,SPOT peptide array binding signal intensity,CaLsb4,2490
same,SPOT peptide array binding signal intensity,CaMyo5,≤ 0
B2,SPOT peptide array binding signal intensity,AgAbp1,≤ 0
same,SPOT peptide array binding signal intensity,AgBbc1,394
same,SPOT peptide array binding signal intensity,AgBem1-D1,102
same,SPOT peptide array binding signal intensity,AgBzz1-D1,21
same,SPOT peptide array binding signal intensity,AgBzz1-D2,≤ 0
same,SPOT peptide array binding signal intensity,AgCyk3,9.5
same,SPOT peptide array binding signal intensity,AgFus1,20.5
same,SPOT peptide array binding signal intensity,AgHof1,118
same,SPOT peptide array binding signal intensity,AgHse1,320
same,SPOT peptide array binding signal intensity,AgLsb1,26
same,SPOT peptide array binding signal intensity,AgLsb4,2370
same,SPOT peptide array binding signal intensity,AgMyo5,71.5
same,SPOT peptide array binding signal intensity,AgNbp2,192
same,SPOT peptide array binding signal intensity,AgRvs167,50.2
same,SPOT peptide array binding signal intensity,AgSho1,21
same,SPOT peptide array binding signal intensity,AgSla1-D1-D2,≤ 0
same,SPOT peptide array binding signal intensity,AgSla1-D3,≤ 0
same,SPOT peptide array binding signal intensity,CaAbp1-D1,≤ 0
same,SPOT peptide array binding signal intensity,CaAbp1-D2,5
same,SPOT peptide array binding signal intensity,CaBbc1,1090
same,SPOT peptide array binding signal intensity,CaBem1-D1,162
same,SPOT peptide array binding signal intensity,CaBzz1-D1,103
same,SPOT peptide array binding signal intensity,CaBzz1-D2,3
same,SPOT peptide array binding signal intensity,CaCyk3,120
same,SPOT peptide array binding signal intensity,CaFus1,293
same,SPOT peptide array binding signal intensity,CaHof1,15
same,SPOT peptide array binding signal intensity,CaHse1,310
same,SPOT peptide array binding signal intensity,CaLsb1,3.25
same,SPOT peptide array binding signal intensity,CaLsb4,2280
same,SPOT peptide array binding signal intensity,CaMyo5,27.5
same,SPOT peptide array binding signal intensity,CaNbp2,400
same,SPOT peptide array binding signal intensity,CaRvs167,423
same,SPOT peptide array binding signal intensity,CaRvs167-3,≤ 0
same,SPOT peptide array binding signal intensity,CaSho1,260
same,SPOT peptide array binding signal intensity,CaSla1-D1-D2,52
same,SPOT peptide array binding signal intensity,CaSla1-D3,46
same,SPOT peptide array binding signal intensity,ScAbp1,≤ 0
same,SPOT peptide array binding signal intensity,ScBbc1,128
same,SPOT peptide array binding signal intensity,ScBem1-D1,≤ 0
same,SPOT peptide array binding signal intensity,ScBzz1-D1,3
same,SPOT peptide array binding signal intensity,ScBzz1-D2,1
same,SPOT peptide array binding signal intensity,ScCyk3,≤ 0
same,SPOT peptide array binding signal intensity,ScFus1,40.5
same,SPOT peptide array binding signal intensity,ScHof1,252
same,SPOT peptide array binding signal intensity,ScHse1,26.5
same,SPOT peptide array binding signal intensity,ScLsb1,380
same,SPOT peptide array binding signal intensity,ScLsb2,128
same,SPOT peptide array binding signal intensity,ScLsb3,3460
same,SPOT peptide array binding signal intensity,ScLsb4,2610
same,SPOT peptide array binding signal intensity,ScMyo3,668
same,SPOT peptide array binding signal intensity,ScMyo5,107
same,SPOT peptide array binding signal intensity,ScNbp2,210
same,SPOT peptide array binding signal intensity,ScPex13,1530
same,SPOT peptide array binding signal intensity,ScRvs167,834
same,SPOT peptide array binding signal intensity,ScSho1,154
same,SPOT peptide array binding signal intensity,ScSla1-D1-D2,2
same,SPOT peptide array binding signal intensity,ScSla1-D3,72
same,SPOT peptide array binding signal intensity,SpAbp1-D1,≤ 0
same,SPOT peptide array binding signal intensity,SpBbc1,50
same,SPOT peptide array binding signal intensity,SpBzz1-D1,78
same,SPOT peptide array binding signal intensity,SpBzz1-D2,0.5
same,SPOT peptide array binding signal intensity,SpCyk3,6
same,SPOT peptide array binding signal intensity,SpHof1,6.5
same,SPOT peptide array binding signal intensity,SpHof1-2,34.5
same,SPOT peptide array binding signal intensity,SpHof1-3,18.8
same,SPOT peptide array binding signal intensity,SpHse1,214
same,SPOT peptide array binding signal intensity,SpLsb1,523
same,SPOT peptide array binding signal intensity,SpLsb4,4060
same,SPOT peptide array binding signal intensity,SpMyo1,378
same,SPOT peptide array binding signal intensity,SpNbp2,76.5
same,SPOT peptide array binding signal intensity,SpPex13,25
same,SPOT peptide array binding signal intensity,SpRvs167,1070
same,SPOT peptide array binding signal intensity,SpSla1-D1-D2,≤ 0
same,SPOT peptide array binding signal intensity,SpSla1-D3,21.5
